Rows were chosen to be rich in hits. Some 28% of all compounds tested hit in one or more screens of this group.
CD11b adhes enh = enhancers of CD11b/CD18 adhesion to fibrinogen, primary screen, K562 cells, luminescence. Integrin beta-2 (Homo sapiens) + Integrin alpha-M (Homo sapiens), P05107+P11215. ATPlite luminescence. activation, % at 10 µM. 0.07% of 93,000 active;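 active = 10 µM primary screen giving 50% or more activity, confirmed by 40% or more on retest at that dose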
CYP2C19 act = human CYP2C19 activators, primary screen, biochemical, luminescence | Cytochrome P450 2C19 (Homo sapiens), P33261 | recombinant CYP2C19, luciferin-H EGE luminescence; stronger effect = higher value; 0 = fully inhibited enzyme, 1 = untreated enzyme | activation factor at 5 µM | 96,000 tested, under 10 active | AID 1025, 2008;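 active = activation factor of at least 2 at 5 µM in the primary screen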;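 note: 0 = wells with 2.5 mM tranylcypromine and 1 = vehicle-only wells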
CYP2C19 inhib = blockers of cytochrome P450 2C19 activity – biochemical, luminescence, ADME assay, primary screen; P33261; CYP2C19 Supersomes, luciferin-H EGE luminescence, 30 min; inhibition, % at 5 µM; 21% of 96,000 active;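 active = CYP2C19 inhibition above a set limit at 5 µM in the primary screen, cut at about 50% in these data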;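 note: plate controls were negative control wells for no effect and 2.5 mM tranylcypromine positive control for full effect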
CYP2C9 activ = human CYP2C9 activators, primary screen, biochemical, luminescence; Cytochrome P450 2C9 (Homo sapiens), P11712; recombinant CYP2C9, luciferin-H conversion; stronger effect = higher value; factor 1 = untreated enzyme, 0 = blocked; activation factor at 5 µM; 1.4% of 96,000 active;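 active = activation factor of 2 or more for CYP2C9 at a 5 µM dose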;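 note: 0 = sulfaphenazole-blocked wells and 1 = vehicle-only wells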
CD11b adhes inh = inhibitors of CD11b/CD18 adhesion to fibrinogen, primary screen, K562 cells, luminescence; Integrin beta-2 (Homo sapiens) + Integrin alpha-M (Homo sapiens), P05107+P11215; ATPlite luminescence; Mn2+ added to activate the integrin; inhibition, % at 10 µM; 0.54% of 93,000 active;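 active = primary inhibition of 50% or more at 10 µM, then 40% or more on retest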
CYP2C9 inh = blockers of cytochrome P450 2C9 activity – biochemical, luminescence, ADME assay, primary screen; P11712; CYP2C9 Supersomes, luciferin-H conversion; inhibition, % at 5 µM; 20% of 96,000 active;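 active = blocking of liver enzyme CYP2C9 beyond about 50% at 5 µM, limit read from the data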
* = called active by the depositor.

How did N#Cc1c(NC(=O)CSc2ncn[nH]2)sc2c1CCCC2 do in these assays?
CD11b adhes enh: -2; CYP2C19 act: 0.6; CYP2C19 inhib: 38; CYP2C9 activ: 0.2; CD11b adhes inh: 18; CYP2C9 inh: 79*

What do the screens show for `c1ccc(Nc2nc(-c3ccccn3)cs2)cc1`?
CD11b adhes enh: 2; CYP2C19 act: 0.6; CYP2C19 inhib: 38; CYP2C9 activ: 0.6; CD11b adhes inh: -5; CYP2C9 inh: 42

How did CCCCn1c(SCC(=O)c2ccc3c(c2)OCCO3)nnc1-c1ccco1 do in these assays?
CD11b adhes enh: -3; CYP2C19 act: 0.5; CYP2C19 inhib: 48; CYP2C9 activ: 0.4; CD11b adhes inh: -3; CYP2C9 inh: 56*

How did Cc1ccc(NC(=O)CSc2nnc(-c3ccc(S(=O)(=O)N4CCOCC4)cc3)n2C)cc1 do in these assays?
CD11b adhes enh: 6; CYP2C19 act: 0.7; CYP2C19 inhib: 29; CYP2C9 activ: 0.6; CD11b adhes inh: -18; CYP2C9 inh: 36

Results for Cc1c(NC(=O)C2CCCN2S(=O)(=O)c2ccc(Cl)cc2)c(=O)n(-c2ccccc2)n1C (centres undefined) ?
CD11b adhes enh: 3; CYP2C19 act: 1.2; CYP2C19 inhib: -15; CYP2C9 activ: 1.2; CD11b adhes inh: 16; CYP2C9 inh: -18

What do the screens show for `CC(=O)C1=C(O)C(=O)N(c2nccs2)C1c1ccccc1` (centres undefined)?
CD11b adhes enh: -2; CYP2C19 act: 0.9; CYP2C19 inhib: 14; CYP2C9 activ: 0.8; CD11b adhes inh: -22; CYP2C9 inh: 18

Results for COC(=O)CC1C(=O)NCCN1C(=O)NC1CCCCC1 (centres undefined) ?
CD11b adhes enh: -4; CYP2C19 act: 1.1; CYP2C19 inhib: -12; CYP2C9 activ: 1.1; CD11b adhes inh: -3; CYP2C9 inh: -14

What do the screens show for `c1ccc(COn2nnc3ccccc32)c(COn2nnc3ccccc32)c1`?
CD11b adhes enh: 1; CYP2C19 act: 0; CYP2C19 inhib: 99*; CYP2C9 activ: 0.1; CD11b adhes inh: 4; CYP2C9 inh: 93*

Results for Cc1cccc(Cn2c(C(C)(C)C)cc3cccnc32)c1 ?
CD11b adhes enh: -1; CYP2C19 act: 0.9; CYP2C19 inhib: 9; CYP2C9 activ: 1; CD11b adhes inh: 1; CYP2C9 inh: -5

What do the screens show for `CCOC(=O)C1CCN(C(=O)/C=C/c2ccccc2OC)CC1`?
CD11b adhes enh: -4; CYP2C19 act: 0.5; CYP2C19 inhib: 51*; CYP2C9 activ: 2.6*; CD11b adhes inh: -2; CYP2C9 inh: -163

Results for C/C(=N\NC(=O)COc1ccc(C#N)cc1)c1ccccc1OC(F)F ?
CD11b adhes enh: 2; CD11b adhes inh: -3

What do the screens show for `CCc1c(C(=O)NCc2ccccc2Cl)[nH]c(C)c1C(C)=O`?
CD11b adhes enh: -6; CYP2C19 act: 0.4; CYP2C19 inhib: 61*; CYP2C9 activ: 0.3; CD11b adhes inh: -1; CYP2C9 inh: 66*

What do the screens show for `Cc1nnc(SCC(=O)N/N=C/c2ccc(-c3ccc(C)c(Cl)c3)o2)s1`?
CD11b adhes enh: -2; CD11b adhes inh: -8

How did Clc1ccc(SCCCCn2ccnc2)cc1 do in these assays?
CD11b adhes enh: 0; CYP2C19 act: 0; CYP2C19 inhib: 100*; CYP2C9 activ: 0; CD11b adhes inh: -9; CYP2C9 inh: 100*

Results for C=CCOC(=O)C1CC=CCC1C(=O)Oc1ccc(F)cc1F (centres undefined) ?
CD11b adhes enh: -1; CYP2C19 act: 0.1; CYP2C19 inhib: 86*; CYP2C9 activ: 0.3; CD11b adhes inh: 6; CYP2C9 inh: 69*

What do the screens show for `CCOC(=O)N1CCN(C(=O)c2ccc3c(=O)n(Cc4ccc(Cl)cc4)c(=S)[nH]c3c2)CC1`?
CD11b adhes enh: 1; CYP2C19 act: 0.6; CYP2C19 inhib: 41; CYP2C9 activ: 0.5; CD11b adhes inh: 17; CYP2C9 inh: 52*
